Assay [1] in a line: qHTS assay to identify small molecule agonists of the sonic hedgehog signaling (Shh) pathway (AID 1259368; calls by dose curve;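 note: NIH/3T3-derived 3T3Gli1-Luc cells carrying a stable Gli1-driven firefly luciferase reporter; series mostly up to about 92 µM; nearly all actives have a fitted effect of over 15% in size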). A digest of the protocol:
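Hedgehog pathway agonism scored by increased firefly luciferase luminescence in 3T3Gli1-Luc cells treated 24 hr at 37 C; detection used a 30 min room-temperature reagent incubation.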
In general terms: qHTS replaces the single test concentration by a dilution series.

The nature of assay [2]: qHTS assay to identify small molecule antagonists of the sonic hedgehog signaling (Shh) pathway (AID 1259369; calls by dose curve; note: nearly all actives have a fitted effect of over 45% in size; note: potency is the fitted concentration of half-maximal effect). A digest of the protocol: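 NIH/3T3 stable Gli1-Luc clone, 2,000 cells/well, 4hr settle; cpd + conditioned medium 24hr; Luc reagent 30min RT; luminescence.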
The target of assay [3] is Estrogen receptor beta (Homo sapiens) (UniProt Q92731). The assay is described as follows: qHTS assay to identify small molecule agonists of the estrogen receptor beta (ER-beta) signaling pathway (AID 1259377; active = well fitted activation curve with a large enough effect in the signal ratio in the repeat runs, not every such curve was filed as active; the % refers to the signal ratio). In short, it runs like this: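 Read-out: beta-lactamase FRET fluorescence. Cell line: ER-beta-UAS-bla HEK293T in 2% charcoal-stripped FBS. Exposure: 16 hr at 37C. Substrate step: 2 h at room temperature.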
Estrogen receptor beta (Homo sapiens), sequence (Q92731 whole entry, looked up): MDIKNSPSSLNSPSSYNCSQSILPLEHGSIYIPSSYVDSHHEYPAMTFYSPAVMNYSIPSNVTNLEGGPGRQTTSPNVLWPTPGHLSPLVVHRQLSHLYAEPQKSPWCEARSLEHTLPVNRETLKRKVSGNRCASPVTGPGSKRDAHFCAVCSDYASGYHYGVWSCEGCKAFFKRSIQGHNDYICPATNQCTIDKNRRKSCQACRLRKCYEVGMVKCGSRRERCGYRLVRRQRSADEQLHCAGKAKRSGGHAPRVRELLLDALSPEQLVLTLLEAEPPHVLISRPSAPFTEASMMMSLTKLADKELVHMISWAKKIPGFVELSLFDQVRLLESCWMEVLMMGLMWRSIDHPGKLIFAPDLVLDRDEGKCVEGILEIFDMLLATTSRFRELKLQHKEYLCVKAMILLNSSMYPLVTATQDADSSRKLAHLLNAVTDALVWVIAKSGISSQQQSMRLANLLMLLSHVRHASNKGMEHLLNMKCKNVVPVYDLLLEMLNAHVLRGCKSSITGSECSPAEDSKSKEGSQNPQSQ

For assay [4] the target is unchanged. The assay is described as follows: qHTS assay to identify small molecule antagonists of the estrogen receptor beta (ER-beta) signaling pathway (AID 1259378; active = well fitted inhibition curve with a large enough effect in the signal ratio in the repeat runs, not every such curve was filed as active; the % refers to the signal ratio). In short, it runs like this: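 Antagonist mode: compounds added to beta-lactamase reporter HEK293T ER-beta-UAS cells stimulated with E2 (1nM final), 16 hr at 37C. LiveBLAzer B/G FRET substrate, 2 hours room temperature, fluorescence read-out.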

Assay [5] in a line: qHTS assay to identify small molecule agonists of the androgen receptor (AR) signaling pathway in the presence of an antagonist - cell viability counter screen (AID 1259379). Note: nearly all actives have a fitted effect of over 25% in size. Note: potency is the fitted concentration of half-maximal effect. In short, it runs like this: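 MDA-kb2 viability measured by CellTiter-Fluor fluorescence in the same wells as the luciferase signal; nilutamide 3.0uM final; 15-point compound titration; 16 hr at 37C.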

A short description of assay [6]: qHTS assay to identify small molecule agonists of the estrogen receptor beta (ER-beta) signaling pathway - cell viability counter screen (AID 1259380). Note: nearly all actives have a fitted effect of over 30% in size. A digest of the protocol: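 Measured: luminescence from CellTiter-Glo after 30 min at room temperature, added to wells already read for the LiveBLAzer FRET reporter (2 hr substrate); ER-beta-UAS-bla HEK293T cells had 16 hr compound treatment at 37C, 5% CO2.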

The nature of assay [7]: qHTS assay to identify small molecule antagonists of the estrogen receptor beta (ER-beta) signaling pathway - cell viability counter screen (AID 1259382).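 Note: HEK293T cells carrying ER-beta-UAS-bla reporter stimulated with estradiol; series mostly up to about 92 µM; nearly all actives have a fitted effect of over 55% in size.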 In short, it runs like this:
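Readout: luminescence, CellTiter-Glo, same wells as bla assay. System: ER-beta-UAS-bla GripTite HEK293T, 2% charcoal-stripped FBS. Exposure: compounds plus 1nM 17-beta-estradiol, 16 hr, 37C.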

Assay [8] addresses Estrogen receptor (Homo sapiens) (UniProt P03372). The assay is described as follows: qHTS assay to identify small molecule agonists of the estrogen receptor alpha (ER-alpha) signaling pathway in the presence of an antagonist (AID 1259383; calls by dose curve; note: top concentration of the series differs between compounds; nearly all actives have a fitted effect of over 15% in size). In short, it runs like this: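 Quantitative HTS confirmation: compounds titrated at 15 concentrations onto estrogen-deprived VM7Luc4E2 cells carrying a four-ERE luciferase construct, with ICI-182,780 present at 10.0nM final. Signal is luminescence after 22hr exposure.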

Assay [9] is described as follows: qHTS assay to identify small molecule agonists or antagonists of the thyroid stimulating hormone receptor (TSHR) signaling pathway - wild type cell line counter screen (AID 1259384; calls by dose curve). In short, it runs like this: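 Counter screen in untransfected Hek293: compounds (15-point titration, triplicate) plus phosphodiesterase inhibitor Ro20-1724 added after 18 h plating; 30 min RT. Intracellular cAMP via competitive d2/cryptate immunoassay, 1 h incubation.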

In assay [10] the target is Thyrotropin receptor (Homo sapiens) (UniProt P16473). Briefly: qHTS assay to identify small molecule antagonists of the thyroid stimulating hormone receptor (TSHR) signaling pathway (AID 1259385; calls by dose curve; note: nearly all actives have a fitted effect of over 20% in size). In short, it runs like this: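 Antagonist mode: compound-treated TSHR-expressing HEK293 cells were stimulated with 1.5 ng/mL TSH (final) in presence of Ro20-1724 for 30 min at RT. HTRF cAMP detection after 1 h; each compound tested at 15 concentrations, triplicate.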
Thyrotropin receptor (Homo sapiens), sequence (P16473 whole entry, looked up): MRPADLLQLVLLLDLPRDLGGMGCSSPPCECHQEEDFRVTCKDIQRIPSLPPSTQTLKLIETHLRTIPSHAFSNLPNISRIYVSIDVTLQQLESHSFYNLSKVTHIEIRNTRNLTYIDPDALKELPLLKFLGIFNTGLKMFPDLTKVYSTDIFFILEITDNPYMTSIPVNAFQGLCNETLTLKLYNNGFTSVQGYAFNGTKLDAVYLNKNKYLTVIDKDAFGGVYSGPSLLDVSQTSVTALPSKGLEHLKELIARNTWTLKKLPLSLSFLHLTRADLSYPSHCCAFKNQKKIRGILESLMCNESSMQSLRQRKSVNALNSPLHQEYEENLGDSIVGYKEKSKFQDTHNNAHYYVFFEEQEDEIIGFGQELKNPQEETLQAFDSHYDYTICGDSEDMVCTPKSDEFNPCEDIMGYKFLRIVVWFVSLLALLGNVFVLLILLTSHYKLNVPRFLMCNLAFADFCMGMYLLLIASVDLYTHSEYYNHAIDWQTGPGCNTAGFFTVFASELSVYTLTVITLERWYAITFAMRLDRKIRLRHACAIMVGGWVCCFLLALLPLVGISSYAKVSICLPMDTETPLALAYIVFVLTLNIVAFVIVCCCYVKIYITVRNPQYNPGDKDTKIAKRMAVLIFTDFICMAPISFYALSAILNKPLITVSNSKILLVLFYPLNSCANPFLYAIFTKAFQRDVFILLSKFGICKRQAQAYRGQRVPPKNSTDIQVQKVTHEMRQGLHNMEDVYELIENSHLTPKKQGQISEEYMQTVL

Assay [11] is described as follows: qHTS assay to identify small molecule agonists of the estrogen receptor alpha (ER-alpha) signaling pathway in the presence of an antagonist - cell viability counter screen (AID 1259386).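 Note: cells exposed to compounds for 22 h at 37 °C before the viability read; nearly all actives have a fitted effect of over 30% in size.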 Note: potency is the fitted concentration of half-maximal effect. In short, it runs like this:
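The test measures whether compounds kill ER-alpha reporter cells (VM7Luc4E2) under antagonist co-treatment (ICI-182,780, 10.0nM). Fluorescence from CellTiter-Fluor is read after a 22hr exposure.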

Assay [12] concerns the target Progesterone receptor (Homo sapiens) (UniProt P06401). The assay is described as follows: qHTS assay to identify small molecule agonists of the progesterone receptor (PR) signaling pathway (AID 1346784; calls by dose curve; note: nearly all actives have a fitted effect of over 30% in size). In short, it runs like this: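 Compounds were tested for PR agonism in HEK 293T cells bearing a beta-lactamase gene under UAS control. Treatment lasted 16 hr at 37C; signal came from fluorescence of a FRET substrate.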

Assay [13] has the same target. Briefly: qHTS assay to identify small molecule antagonists of the progesterone receptor (PR) signaling pathway (AID 1346795; active = well fitted inhibition curve with a large enough effect in the signal ratio in the repeat runs, not every such curve was filed as active; the % refers to the signal ratio). In short, it runs like this: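 In HEK293T cells bearing the PR-UAS-bla reporter, compound effects on promegestone-driven (1 nM) beta-lactamase expression are assessed after 16 hr using a fluorescent FRET substrate incubated 2 hr at room temperature.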

A short description of assay [14]: qHTS assay to identify small molecule antagonists of the progesterone receptor (PR) signaling pathway - cell viability counter screen (AID 1346798). Note: nearly all actives have a fitted effect of over 50% in size. Note: potency is the fitted concentration of half-maximal effect. A digest of the protocol:
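Following a 4 hr attachment, PR-UAS-bla HEK293T cells in charcoal-stripped FBS medium were exposed to compounds with R5020 for 16 hr; CellTiter-Glo was added and luminescence read after 30 min at room temperature.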

Assay [15] is described as follows: qHTS assay to identify small molecule agonists of the progesterone receptor (PR) signaling pathway - cell viability counter screen (AID 1346799; calls by dose curve; note: nearly all actives have a fitted effect of over 45% in size; note: potency is the fitted concentration of half-maximal effect). In short, it runs like this: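 Here, 3,000 PR-UAS-bla HEK293T cells per well were treated with compounds for 16 hr after a 6 hr preincubation at 37C and 5% CO2; cell viability is the CellTiter-Glo luminescence signal.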

The nature of assay [16]: qHTS assay to identify small molecule antagonists of the TGF-beta/Smad signaling pathway - cell viability counter screen (AID 1346824). Note: nearly all actives have a fitted effect of over 50% in size. A digest of the protocol:
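Cytotoxicity counter-screen run in the same wells as the beta-lactamase Smad reporter read: CellTiter-Glo luminescence after 30 min at room temperature. HEK 293T SBE-bla cells had 5 hr compound exposure at 37 C with TGF-beta1 (0.25 ng/mL stock).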

A short description of assay [17]: qHTS assay to identify small molecule agonists of the TGF-beta/Smad signaling pathway (AID 1346859; active = well fitted activation curve with a large enough effect in the signal ratio in the repeat runs, not every such curve was filed as active; the % refers to the signal ratio; note: series mostly up to about 77 µM). A digest of the protocol: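 Each well held 4,000 SBE-bla HEK 293T cells incubated overnight before compound addition; 5 hr later the cleavable FRET substrate went on for 2 hr at room temperature, and fluorescence was read at two emissions.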
For assay [18], the target named is Thyrotropin-releasing hormone receptor (Homo sapiens) (UniProt P34981). Briefly: qHTS assay to identify small molecule antagonists of the thyrotropin-releasing hormone receptor (TRHR) signaling pathway (AID 1346877; active = well fitted inhibition curve with a large enough effect in the repeat runs, not every such curve was filed as active; note: series mostly up to about 51 µM). A digest of the protocol:
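Overnight-plated (18 h, 37 °C) HEK293 cells expressing TRHR were dye-loaded 2 h, treated with compound, then stimulated with TRH at 1 nM final. Fluorescence intensity was captured every second for 3 min.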

The nature of assay [19]: qHTS assay to identify small molecule agonists of the TGF-beta/Smad signaling pathway - cell viability counter screen (AID 1346829). Note: top concentration of the series differs between compounds; nearly all actives have a fitted effect of over 45% in size. A digest of the protocol: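 Luminescence from CellTiter-Glo, read after a 30 min room-temperature incubation, gives cell viability of SBE-bla HEK 293T cells treated 5 hr with compounds at 37 C.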
In assay [20] the target is Androgen receptor (Homo sapiens) (UniProt P10275). Briefly: qHTS assay to identify small molecule agonists of the androgen receptor (AR) signaling pathway in the presence of an antagonist (AID 1259381; calls by dose curve; note: nearly all actives have a fitted effect of over 15% in size). In short, it runs like this:
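Luminescent ONE-Glo read, 30min at room temperature, follows 16hr compound exposure (15 concentrations) of MDA-kb2 cells at 37C, 0% CO2, with nilutamide added at 3.0uM final.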

Values without a mark were called inactive. Inconclusive results are not listed. Active and inactive are the calls of the source. Unless noted, calls come from the whole dose curve; as a rule, active = well fitted curve in the direction sought with a large enough effect in the repeat runs; inconclusive = weak or mixed curves; inactive = no such curve, though single readings can be large; an effect the other way counts as inactive or inconclusive.

Estrogen receptor (Homo sapiens), sequence (P03372 whole entry, looked up): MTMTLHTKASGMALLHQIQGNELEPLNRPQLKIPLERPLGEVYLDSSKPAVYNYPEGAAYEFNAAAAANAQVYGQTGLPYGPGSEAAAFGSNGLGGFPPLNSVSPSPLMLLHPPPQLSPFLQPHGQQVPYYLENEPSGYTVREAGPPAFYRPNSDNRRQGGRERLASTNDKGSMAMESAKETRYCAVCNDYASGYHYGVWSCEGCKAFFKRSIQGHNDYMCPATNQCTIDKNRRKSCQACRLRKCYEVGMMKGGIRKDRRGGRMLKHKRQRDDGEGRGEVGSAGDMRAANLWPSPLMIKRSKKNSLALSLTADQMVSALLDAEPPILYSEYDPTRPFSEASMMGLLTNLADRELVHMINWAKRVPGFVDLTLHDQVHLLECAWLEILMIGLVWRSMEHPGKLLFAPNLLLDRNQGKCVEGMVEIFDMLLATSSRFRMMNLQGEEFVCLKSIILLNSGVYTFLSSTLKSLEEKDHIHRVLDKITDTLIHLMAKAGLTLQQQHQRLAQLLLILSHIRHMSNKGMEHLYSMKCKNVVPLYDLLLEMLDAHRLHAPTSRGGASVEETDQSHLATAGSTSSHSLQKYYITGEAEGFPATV
Thyrotropin-releasing hormone receptor (Homo sapiens), sequence (P34981 whole entry, looked up): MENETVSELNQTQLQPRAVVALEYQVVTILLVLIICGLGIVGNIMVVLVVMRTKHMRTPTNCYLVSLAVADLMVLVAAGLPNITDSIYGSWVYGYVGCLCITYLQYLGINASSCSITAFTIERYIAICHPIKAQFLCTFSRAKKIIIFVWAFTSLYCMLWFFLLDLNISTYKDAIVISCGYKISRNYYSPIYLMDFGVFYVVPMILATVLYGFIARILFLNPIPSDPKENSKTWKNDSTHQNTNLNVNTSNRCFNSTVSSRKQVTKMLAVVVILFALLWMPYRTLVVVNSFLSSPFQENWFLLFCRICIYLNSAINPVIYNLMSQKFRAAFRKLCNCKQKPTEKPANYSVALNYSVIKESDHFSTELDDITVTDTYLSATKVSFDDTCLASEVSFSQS
Progesterone receptor (Homo sapiens), sequence (P06401 whole entry, looked up): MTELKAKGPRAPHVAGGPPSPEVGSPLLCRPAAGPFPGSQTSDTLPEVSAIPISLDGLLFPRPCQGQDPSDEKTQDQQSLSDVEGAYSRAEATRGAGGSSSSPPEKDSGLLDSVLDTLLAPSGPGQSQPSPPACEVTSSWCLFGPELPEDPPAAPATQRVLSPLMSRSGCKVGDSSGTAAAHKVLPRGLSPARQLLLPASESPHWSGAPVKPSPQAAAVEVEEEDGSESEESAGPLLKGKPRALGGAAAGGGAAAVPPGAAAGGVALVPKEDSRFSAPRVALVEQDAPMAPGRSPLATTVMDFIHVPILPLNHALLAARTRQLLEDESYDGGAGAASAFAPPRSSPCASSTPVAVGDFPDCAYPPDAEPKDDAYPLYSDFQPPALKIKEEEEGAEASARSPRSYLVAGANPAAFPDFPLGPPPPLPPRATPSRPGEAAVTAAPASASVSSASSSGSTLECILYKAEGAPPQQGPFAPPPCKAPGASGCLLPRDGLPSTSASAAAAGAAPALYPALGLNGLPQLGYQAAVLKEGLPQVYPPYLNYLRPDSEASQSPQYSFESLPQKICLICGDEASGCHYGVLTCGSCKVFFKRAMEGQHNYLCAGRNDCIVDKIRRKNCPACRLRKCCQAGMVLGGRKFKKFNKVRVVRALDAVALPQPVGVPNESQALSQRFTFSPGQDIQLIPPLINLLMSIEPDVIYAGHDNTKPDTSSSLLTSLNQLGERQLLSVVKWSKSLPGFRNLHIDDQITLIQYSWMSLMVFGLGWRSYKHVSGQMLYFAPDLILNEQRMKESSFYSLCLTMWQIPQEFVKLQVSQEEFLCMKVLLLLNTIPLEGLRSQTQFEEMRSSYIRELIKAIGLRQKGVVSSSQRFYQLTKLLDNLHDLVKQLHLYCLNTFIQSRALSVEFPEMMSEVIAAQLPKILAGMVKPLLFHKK
Androgen receptor (Homo sapiens), sequence (P10275 whole entry, looked up): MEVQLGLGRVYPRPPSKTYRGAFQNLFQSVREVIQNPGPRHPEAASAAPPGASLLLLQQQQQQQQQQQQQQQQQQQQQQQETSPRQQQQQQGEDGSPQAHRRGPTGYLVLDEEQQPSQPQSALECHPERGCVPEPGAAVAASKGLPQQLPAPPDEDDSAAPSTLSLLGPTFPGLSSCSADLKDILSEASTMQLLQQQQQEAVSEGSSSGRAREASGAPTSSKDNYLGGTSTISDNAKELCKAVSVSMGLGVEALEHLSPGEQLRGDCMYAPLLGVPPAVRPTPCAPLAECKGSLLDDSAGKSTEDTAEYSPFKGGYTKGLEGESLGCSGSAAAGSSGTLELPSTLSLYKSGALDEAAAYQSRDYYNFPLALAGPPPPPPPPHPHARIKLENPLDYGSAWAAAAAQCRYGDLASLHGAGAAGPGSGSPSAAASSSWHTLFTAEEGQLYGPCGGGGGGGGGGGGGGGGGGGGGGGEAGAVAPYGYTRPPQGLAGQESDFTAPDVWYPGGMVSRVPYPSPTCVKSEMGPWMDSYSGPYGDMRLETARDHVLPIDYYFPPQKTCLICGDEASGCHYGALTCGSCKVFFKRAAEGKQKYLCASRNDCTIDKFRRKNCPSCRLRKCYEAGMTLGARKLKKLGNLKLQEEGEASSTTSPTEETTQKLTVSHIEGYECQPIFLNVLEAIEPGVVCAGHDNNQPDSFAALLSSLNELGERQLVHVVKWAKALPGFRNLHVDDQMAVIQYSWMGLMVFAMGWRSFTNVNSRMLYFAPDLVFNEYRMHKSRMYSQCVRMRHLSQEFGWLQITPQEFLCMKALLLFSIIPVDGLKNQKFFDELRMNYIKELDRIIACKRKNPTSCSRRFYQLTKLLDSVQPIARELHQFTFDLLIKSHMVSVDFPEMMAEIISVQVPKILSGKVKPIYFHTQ

Regarding `CC(C)=CCC[C@H](C)CCO`, the Potency result in assay [1], in assay [2], in assay [3], in [4], in assay [5] and in [6] was “inactive” each time. In addition, the Potency result in [7], in [8], in [10], in assay [11], in assay [12] and in [13] was “inactive” each time. Also, the Potency result in [14] and in assay [15] was “inactive” throughout. In addition, the compound was classed as inactive in [9], in assay [16], in assay [17] and in assay [18].

With `O=C1c2ccccc2C(=O)C1c1ccc2cc(S(=O)(=O)O)cc(S(=O)(=O)O)c2n1`, the Potency result in assay [1], in assay [2], in assay [3], in assay [4], in assay [7] and in [8] was “inactive” each time. The Potency result in [10] is “inactive”. Further, the Potency was 29.5 µM (active) in [5], 26.3 µM (active) in [11], 20.9 µM (active) in assay [14] and 18.6 µM (active) in assay [15]. For the same compound, the call in [9], in [16], in assay [19], in assay [17] and in assay [18] was inactive.

Take `C[Si](C)(C)O[Si](C)(C)O[Si](C)(C)C`: the Potency entry in assay [1], in [2], in assay [3], in assay [4], in [5] and in [7] was “inactive” in each case. Besides, the Potency entry in [10], in assay [11], in [12], in [13], in assay [14] and in assay [15] was “inactive” throughout. Also, the call in [9], in [16], in [19], in assay [17] and in [18] was inactive.

For `CO[C@@H]1COCC[C@@H]1N[C@@H]1CC[C@@](C(=O)N2CCc3ncc(C(F)(F)F)cc3C2)(C(C)C)C1`, the Potency result in assay [1], in assay [2], in [3], in assay [5], in assay [6] and in assay [7] was “inactive” throughout. Further, the Potency entry in assay [10], in assay [11] and in assay [14] was “inactive” in each case. In addition, the compound was called inactive in [9], in [16], in [19], in assay [17] and in assay [18].

Take `Nc1ccccc1Nc1ccccc1`: the Potency result in [1], in [3], in assay [5], in assay [6], in assay [7] and in assay [12] was “inactive” each time. In addition, in assay [15], the Potency entry was “inactive”. Also, the Potency in assay [2] is 2.74 µM (active). Besides, the result in assay [16], in assay [19], in assay [17] and in assay [18] was inactive.

On to `CCC1=C(C)CN(C(=O)NCCc2ccc(S(=O)(=O)NC(=O)NC3CCC(C)CC3)cc2)C1=O` (stereo unspecified), for which the Potency result in assay [1], in [2], in assay [3], in [5], in assay [20] and in assay [7] was “inactive” each time. Besides, the Potency entry in [8], in assay [10], in assay [11], in assay [12], in assay [13] and in [14] was “inactive” in each case. Further, the compound was classed as inactive in [9], in assay [16], in [19] and in [18].

On to `O=C(O)c1ccccc1[N+](=O)[O-]`, for which the Potency entry in [1], in assay [2], in assay [3], in assay [4], in assay [6] and in assay [7] was “inactive” throughout. The Potency result in assay [10], in [11], in assay [12], in assay [13], in [14] and in [15] was “inactive” each time. Besides, the result in assay [9], in [16], in assay [19], in [17] and in assay [18] was inactive.

As to `C[C@H](CN1CCCC1)C(=O)c1ccc(C(F)(F)F)cc1`, the Potency entry in assay [1], in [2], in assay [3], in assay [4], in assay [5] and in assay [7] was “inactive” throughout. Further, the Potency result in assay [11], in assay [12], in [13], in assay [14] and in assay [15] was “inactive” each time. In addition, the result in assay [9], in [16], in [19], in [17] and in [18] was inactive.

Source of the values: PubChem BioAssay (Tox21).
